Experimental data from PubChem BioAssay (NCI).
The panel holds about 83,000 compounds, 20% with a hit somewhere; the sample as a whole holds those more often.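 Note: values are percent growth. 100 is the growth of untreated cells, values between 100 and 0 indicate rising inhibition; between -100 and 0 indicates cell death.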

How the values were obtained:
Test in all cases: NCI-60 one-dose screen, 48 h (100 = growth as untreated, 0 = no growth, -100 = all killed)
Conditions in all cases: 10 µM unless noted; active = growth percent below 10; inactive = the rest
K-562 leukemia = system: K-562 leukemia
MALME-3M melanoma = system: MALME-3M melanoma
MDA-MB-231 breast = system: MDA-MB-231 breast
RXF 393 renal = system: RXF 393 renal
SF-268 CNS = system: SF-268 CNS
SF-295 CNS = system: SF-295 CNS
SF-539 CNS = system: SF-539 CNS
UACC-257 melanoma = system: UACC-257 melanoma
M14 melanoma = system: M14 melanoma
HCT-15 colon = system: HCT-15 colon
HT29 colon = system: HT29 colon
SNB-75 CNS = system: SNB-75 CNS
SNB-19 CNS = system: SNB-19 CNS
U251 CNS = system: U251 CNS
PC-3 prostate = system: PC-3 prostate
SK-MEL-5 melanoma = system: SK-MEL-5 melanoma
UACC-62 melanoma = system: UACC-62 melanoma
LOX IMVI melanoma = system: LOX IMVI melanoma
SK-MEL-28 melanoma = system: SK-MEL-28 melanoma
DU-145 prostate = system: DU-145 prostate

Measured: growth

O=[N+]([O-])c1ccccc1C(O)Cc1ccc2ccccc2n1 (stereo unspecified)
inactive: K-562 leukemia 108% | MALME-3M melanoma 89.6% | MDA-MB-231 breast 68.3% | RXF 393 renal 91.2% | SF-268 CNS 93.1% | SF-295 CNS 103% | SF-539 CNS 98.4% | UACC-257 melanoma 93.3% | M14 melanoma 90% | HCT-15 colon 105% | HT29 colon 112% | SNB-75 CNS 85.8% | SNB-19 CNS 101% | U251 CNS 96.9% | PC-3 prostate 95.5% | SK-MEL-5 melanoma 89.9% | UACC-62 melanoma 82.6% | LOX IMVI melanoma 93% | SK-MEL-28 melanoma 92.9%

CCCCCCNc1cc(C)nc2ccc(OC)cc12
inactive: K-562 leukemia 21% | MALME-3M melanoma 52.3% | MDA-MB-231 breast 69.6% | RXF 393 renal 61.2% | SF-268 CNS 93.2% | SF-295 CNS 44.4% | SF-539 CNS 68.4% | UACC-257 melanoma 69.4% | M14 melanoma 59.1% | HCT-15 colon 60.9% | HT29 colon 19.6% | SNB-75 CNS 89.2% | SNB-19 CNS 77.1% | U251 CNS 55.1% | PC-3 prostate 65.9% | SK-MEL-5 melanoma 35% | UACC-62 melanoma 64.1% | LOX IMVI melanoma 61.4% | SK-MEL-28 melanoma 67.9%

CCOC(=O)c1nnn(C(Cc2ccccc2Cl)C(=O)OCC)c1C (stereo unspecified)
inactive: DU-145 prostate 109% | MALME-3M melanoma 117% | MDA-MB-231 breast 104% | RXF 393 renal 109% | SF-268 CNS 111% | SF-295 CNS 111% | SF-539 CNS 107% | UACC-257 melanoma 83.6% | HCT-15 colon 107% | HT29 colon 86.8% | SNB-75 CNS 89.5% | U251 CNS 96.1% | PC-3 prostate 94% | SK-MEL-5 melanoma 101% | UACC-62 melanoma 99.9% | LOX IMVI melanoma 104% | SK-MEL-28 melanoma 111%

COc1ccc2cc(-c3ccc(C(=O)NN)c(C)n3)ccc2c1
inactive: DU-145 prostate 103% | MALME-3M melanoma 92.5% | MDA-MB-231 breast 97.4% | RXF 393 renal 113% | SF-268 CNS 91.9% | SF-295 CNS 99% | SF-539 CNS 103% | UACC-257 melanoma 99.6% | HCT-15 colon 99% | HT29 colon 95% | SNB-75 CNS 109% | SNB-19 CNS 96.6% | U251 CNS 98.9% | PC-3 prostate 93.3% | SK-MEL-5 melanoma 102% | UACC-62 melanoma 82.1% | LOX IMVI melanoma 88.2% | SK-MEL-28 melanoma 93.7%

Cc1cccc(-c2cc(O)c(C(=O)N3CCOCC3)s2)c1
inactive: DU-145 prostate 60.3% | MALME-3M melanoma 52.6% | MDA-MB-231 breast 56.7% | RXF 393 renal 62.9% | SF-268 CNS 57.1% | SF-295 CNS 37.9% | SF-539 CNS 33.6% | UACC-257 melanoma 52.8% | HCT-15 colon 21.4% | HT29 colon 52.2% | SNB-75 CNS 33.5% | SNB-19 CNS 31.5% | U251 CNS 28.6% | PC-3 prostate 60.5% | SK-MEL-5 melanoma 26% | UACC-62 melanoma 34.5% | LOX IMVI melanoma 33.2% | SK-MEL-28 melanoma 56.9%

CCN(CC)CCCNC(=O)c1ccc(N)cc1
inactive: K-562 leukemia 35.8% | MALME-3M melanoma 94.3% | MDA-MB-231 breast 104% | RXF 393 renal 110% | SF-268 CNS 102% | SF-295 CNS 99.3% | SF-539 CNS 106% | UACC-257 melanoma 92.9% | M14 melanoma 98.7% | HCT-15 colon 101% | HT29 colon 100% | SNB-75 CNS 95.5% | SNB-19 CNS 102% | U251 CNS 101% | PC-3 prostate 101% | SK-MEL-5 melanoma 97.7% | UACC-62 melanoma 105% | LOX IMVI melanoma 103% | SK-MEL-28 melanoma 96.8%

C[N+](C)(C)CCOC(OCC[N+](C)(C)C)(c1ccccc1)c1ccccc1
inactive: K-562 leukemia 99% | MALME-3M melanoma 126% | MDA-MB-231 breast 108% | RXF 393 renal 122% | SF-295 CNS 117% | SF-539 CNS 96.6% | UACC-257 melanoma 103% | HCT-15 colon 104% | HT29 colon 104% | SNB-75 CNS 87.3% | SNB-19 CNS 93.9% | U251 CNS 104% | PC-3 prostate 92.7% | SK-MEL-5 melanoma 110% | UACC-62 melanoma 99.3% | LOX IMVI melanoma 98.6% | SK-MEL-28 melanoma 104%

Clc1ccc(/C=N\N=c2\scc(-c3ccc(Cl)cc3)n2/N=C/c2ccc(Cl)cc2)cc1
inactive: DU-145 prostate 105% | MALME-3M melanoma 100% | MDA-MB-231 breast 101% | RXF 393 renal 108% | SF-268 CNS 97.8% | SF-295 CNS 109% | SF-539 CNS 96.1% | UACC-257 melanoma 77.9% | HCT-15 colon 111% | HT29 colon 76.5% | SNB-75 CNS 91.6% | SNB-19 CNS 90% | U251 CNS 97.6% | PC-3 prostate 102% | SK-MEL-5 melanoma 106% | UACC-62 melanoma 98.7% | LOX IMVI melanoma 109% | SK-MEL-28 melanoma 106%

Nc1c(-c2nc3ccccc3c(=O)[nH]2)nnn1-c1ccc(Cl)cc1
inactive: DU-145 prostate 77.3% | MALME-3M melanoma 83.3% | MDA-MB-231 breast 85% | RXF 393 renal 81.9% | SF-268 CNS 66.8% | SF-295 CNS 73.6% | SF-539 CNS 50.5% | UACC-257 melanoma 84.8% | HCT-15 colon 93.1% | HT29 colon 68.7% | SNB-75 CNS 24.7% | SNB-19 CNS 76% | U251 CNS 74.6% | PC-3 prostate 85.3% | SK-MEL-5 melanoma 92.6% | UACC-62 melanoma 99.1% | LOX IMVI melanoma 107% | SK-MEL-28 melanoma 81.1%

CC(=O)NCC(=O)Nc1ccc(-c2nnc3ccccn23)nc1.CC(=O)NCC(=O)Nc1ccc(-c2nnc3ccccn23)nc1.[Pt+2]
inactive: DU-145 prostate 109% | MALME-3M melanoma 105% | MDA-MB-231 breast 104% | RXF 393 renal 117% | SF-268 CNS 109% | SF-295 CNS 117% | SF-539 CNS 110% | UACC-257 melanoma 78.7% | HCT-15 colon 109% | HT29 colon 98.3% | SNB-75 CNS 132% | SNB-19 CNS 107% | U251 CNS 99.4% | PC-3 prostate 101% | SK-MEL-5 melanoma 108% | UACC-62 melanoma 110% | LOX IMVI melanoma 106% | SK-MEL-28 melanoma 118%
